In ChEMBL document CHEMBL1961873, “Compounds: GSK PKIS; Assays: Nanosyn kinase panel” (2012) one finds inhibition data, which are given here for 34 compounds.

Each structure is given as a SMILES string.
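Also: mean TRKC inhibition from the GSK PKIS kinase inhibitor set, with assays run by Nanosyn.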

For the experiment, the target named is NT-3 growth factor receptor (Homo sapiens) (UniProt Q16288). The settings on record: at 1 µM.
Sequence of NT-3 growth factor receptor (Homo sapiens) (Q16288 32-839 limits assumed): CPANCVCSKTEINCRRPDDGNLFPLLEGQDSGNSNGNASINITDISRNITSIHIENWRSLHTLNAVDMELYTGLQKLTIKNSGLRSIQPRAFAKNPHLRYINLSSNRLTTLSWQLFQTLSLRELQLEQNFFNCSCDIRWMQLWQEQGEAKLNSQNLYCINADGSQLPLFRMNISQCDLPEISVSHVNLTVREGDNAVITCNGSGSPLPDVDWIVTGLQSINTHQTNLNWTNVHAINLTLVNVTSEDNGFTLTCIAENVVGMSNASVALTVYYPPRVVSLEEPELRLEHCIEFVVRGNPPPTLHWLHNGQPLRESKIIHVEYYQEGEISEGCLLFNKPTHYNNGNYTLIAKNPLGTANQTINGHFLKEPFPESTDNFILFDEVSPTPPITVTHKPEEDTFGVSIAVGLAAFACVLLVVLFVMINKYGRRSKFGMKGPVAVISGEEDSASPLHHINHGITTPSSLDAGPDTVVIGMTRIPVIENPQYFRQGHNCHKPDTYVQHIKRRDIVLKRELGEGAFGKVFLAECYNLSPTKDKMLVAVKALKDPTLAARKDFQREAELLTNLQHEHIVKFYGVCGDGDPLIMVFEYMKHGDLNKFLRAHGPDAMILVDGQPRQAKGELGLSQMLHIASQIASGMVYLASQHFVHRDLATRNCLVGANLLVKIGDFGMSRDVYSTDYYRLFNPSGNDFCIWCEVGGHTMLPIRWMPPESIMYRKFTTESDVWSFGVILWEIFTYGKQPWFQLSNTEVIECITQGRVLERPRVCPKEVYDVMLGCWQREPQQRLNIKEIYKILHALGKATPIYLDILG
A word on the inhibition: it is the drop in the measured response relative to a control, in per cent. `NC(=O)c1ccc(Oc2nccc(-c3c(-c4ccc(F)cc4)ncn3C3CCNCC3)n2)cc1`: the inhibition was 4.93%.
Consider `Fc1ccc(-c2ncn(CCCN3CCOCC3)c2-c2ccncc2)cc1`, for which the inhibition is -2.77%.
In the case of `COc1cccc(/C=N/Nc2ncnc3c2cnn3-c2cccc(OC)c2)c1` it was 2.15%; in that of `N#Cc1ccc(Oc2nccc(-c3c(-c4ccc(F)cc4)ncn3C3CCNCC3)n2)cc1`, 3.17%.
Consider `COc1ccc(-c2ccc3c(NC(=O)C4CC4)n[nH]c3n2)cc1`, for which the inhibition amounted to 5.04%.
In the case of `O=C(Nc1n[nH]c2cc(-c3ccccc3)ccc12)C1CC1` it was 7.68%.
Then `COC(=O)Nc1nc2ccc(Sc3ccc(NC(=O)Nc4cc(C(F)(F)F)ccc4F)cc3)cc2[nH]1`, with 69.5%; and `CN(c1ccc(NC(=O)Nc2c(Cl)cccc2Cl)cc1)c1ccnc(Nc2cccc(CS(C)(=O)=O)c2)n1`, with 88.6%.
Then `O=C1Nc2ccc(I)cc2C1=Cc1cc(Br)c(O)c(Br)c1`, with 6.01%.
On to `Clc1ccc(CNc2nccc(-c3cnn4ncccc34)n2)cc1`, for which the inhibition is 2.98%.
Consider `C/C(Nc1ccc(S(N)(=O)=O)cc1)=C1/C(=O)Nc2ccccc21`, for which the inhibition turned out to be 87.1%.
In the case of `CCc1nccc2c1nc(-c1nonc1N)n2CC` it was -0.85%; in that of `NC(=O)c1cc(-c2ccncc2)cc(-c2ccccc2)c1N`, 4.68%; in that of `COc1cc(Nc2ncc(-c3ccccc3)o2)cc(OC)c1OC`, 25.2%.
As for `NS(=O)(=O)c1ccc(N/N=C2\C(=O)Nc3ccc(-c4cnco4)cc32)cc1`, the inhibition amounted to 51.9%.
In the case of `COc1cc2ncn(-c3cc(OCCc4ccccc4)c(C(N)=O)s3)c2cc1OC` it was 14.7%; in that of `Cc1nnc(-c2ccc(C)c(-c3ccc(C(=O)NCc4ccc(Cl)cc4)cc3)c2)o1`, 1.36%.
On to `C#Cc1cccc(Nc2ncnc3ccc(OCCCCNCCS(C)(=O)=O)cc23)c1`, for which the inhibition stood at 4.94%.
In the case of `COc1cccc(-n2cnc3c(N/N=C/c4ccncc4)ncnc32)c1` it was 9.77%; in that of `COc1ccc2cc(-c3c(-c4ccncc4)nc(-c4ccc(S(C)(=O)=O)cc4C)n3C)ccc2c1`, 4.11%.
In the case of `COc1ccc2ncn(-c3cc(O[C@H](C)c4ccccc4Cl)c(C(N)=O)s3)c2c1` it was 11%; in that of `O=C1NC(=O)C(c2cccc(Cl)c2)=C1Nc1ccc(Cl)c(C(=O)O)c1`, 2.72%.
In the case of `CN1CCN(CCCNc2nc3ccc(Oc4ccc(NC(=O)Nc5cc(C(F)(F)F)ccc5F)cc4)cc3[nH]2)CC1` it was 17.4%.
For the compound `C[C@@H](Oc1cc(-n2cnc3ccc(OC4CCN(C)CC4)cc32)sc1C(N)=O)c1ccccc1Cl`, the inhibition was 9.09%.
Then `c1ccc(Oc2ccc(Nc3ncc(-c4ccccc4)o3)cc2)cc1`, with 1.12%; and `CN(C)CCCNc1nccc(-c2c(-c3ccc(F)cc3)nn3cc(C(F)(F)F)ccc23)n1`, with 2.21%; and `COc1cc2ncn(-c3cc(OCc4ccccc4C(F)(F)F)c(C(C)=O)s3)c2cc1OC`, with 4.16%.
`COc1ccc2cc(-c3c(-c4ccncc4)nc(-c4ccc([S+](C)[O-])cc4C)n3C)ccc2c1` (centres undefined): the inhibition came out at 1.56%.
Take `Fc1ccc(-c2ncn(C3CCNCC3)c2-c2ccnc(Oc3ccc4c(c3)OCO4)n2)cc1`: the inhibition was 7.26%.
Then `NC(=O)c1cc(-c2ccc(F)cc2)cc(-c2ccncc2)c1N`, with 2.92%.
In the case of `CCC(=O)Nc1ccc(C)c(-c2ccc(C(=O)NCC3CC3)cc2)c1` it was 2.2%; in that of `c1ccc(-c2n[nH]cc2-c2ccnc(-c3ccc(OCCN4CCOCC4)cc3)c2)nc1`, 3.05%.
In the case of `O=C(NCC1CC1)c1ccc(-c2cccc(C(=O)NC3CC3)c2)cc1` it was -1.15%; in that of `NC(=O)Cc1ccccc1Oc1nccc(-c2c(-c3ccc(F)cc3)ncn2C2CCNCC2)n1`, 0.96%.
